Screening results (PubChem BioAssay)
KDM5B inhibitor: KDM5B demethylase inhibition; KDM5B demethylase, FDH-coupled NADH fluorescence (FDH is formaldehyde dehydrogenase); Potency, µM (titrated, usually from 57.7 µM), hits mostly inhibitors; actives 2.6% (n = 220,000); AID 1347165; active = well fitted inhibition curve with a large enough effect; note: 0% is about no effect; nearly all actives have a fitted effect of over 70% in size
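Here, H3K4me3 peptide (12.5 µM in substrate mix) is demethylated by KDM5BΔAP, 200 nM final, after 10 min compound exposure. Formaldehyde product is coupled through FDH (0.25 U/mL in mix) to NADH fluorescence; 30-min ΔRFU feeds dose-response curves.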
* = called active by the depositor; i = inactive. The full list was thinned out, with hits kept by preference. Potency is the fitted concentration of half-maximal effect.

SMILES | KDM5B inhibitor
COC(=O)CNC(=O)Nc1c(-c2cccnc2)[nH]c2ccccc12 | i
Cc1nn(-c2ccc(Cl)nn2)c2c1C(c1ccc(C(=O)O)cc1)CC(=O)N2 (stereo not drawn) | i
Cc1ccccc1CN1Cc2nc(-c3c(C)noc3C)ccc2OCC1=O | 35µM*
CN(C)C(=O)c1nc(-c2cccc(C(F)(F)F)c2)c2cnccn12 | 7.9µM*
CS(=O)(=O)c1ccc(CN2CCC(O)(Cn3ccnc3)CC2)cc1 | i
CC(=O)Nc1ccc(NC(=O)C2CCN(c3cnccn3)CC2)cc1 | i
CCn1cc(C#N)c(=O)n(Cc2coc(-c3ccc(Cl)cc3)n2)c1=O | i
CCCCN(Cc1ccccc1)c1ccc(NS(=O)(=O)c2ccc(F)cc2)cc1C(=O)O | i
Clc1cc(N2CCCCC2)n2nccc2n1 | i
COc1ccc(-c2coc3cc(OCC(=O)NCc4ccccc4Cl)ccc3c2=O)cc1OC | i
CC(=O)N1Cc2ccccc2OC2(CCN(C(=O)c3ccnc(N)c3)CC2)C1 | 79µM*
FC(F)(F)c1cccc(-n2nnnc2C2(NC3CCCCC3)CCCC2)c1 | i
CCc1ccc(/C=C(/C#N)C(=O)Nc2ccc(N3CCOCC3)cc2)cc1 | i
CNc1nc2c(c(C(=O)N3CCCC3)n1)CN(C(=O)Cn1nccc1C)CC2 | 22µM*
Cc1ccc(NN)c([N+](=O)[O-])c1 | i
Cc1cnc(NC(=O)CCc2ncc(-c3ccc(F)cc3)o2)s1 | i
COc1ccc([C@H]2CN(C(=O)c3nc(N)nc4c3CCCC4)C[C@@H]2N)cc1 | 22µM*
CC(C)NC(=O)N1CCOc2ccc(CCC(=O)NCCCN3CCOCC3)cc2C1 | i
COCCNC(=O)C[C@@H]1c2nc(NC(=O)c3ccnc(Cl)c3)sc2C[C@@H]2[C@](C)(CO)[C@H](O)CC[C@]21C | i
COc1ccc(C(=O)N2C[C@@H](C(N)=O)[C@H](C3CCN(C)CC3)C2)cc1 | i
C#CCNC(=O)c1nc2sccn2c1Br | i
c1ccc(OCC2CN(Cc3ccncc3)CC23CN(c2ccccc2)C3)cc1 (stereo not drawn) | 32µM*
COc1cccc(-n2cnc3scc(-c4ccc(Cl)cc4)c3c2=O)c1 | i
c1ccc(Nc2cccc(Nc3nc(CN4CCOCC4)nc4sc5c(c34)CCC5)c2)cc1 | i
COc1ccc(-c2noc(CC3CCN(C(=O)c4ccc5c(c4)OCO5)CC3)n2)cc1 | i
SMILES | KDM5B inhibitor
CNC(=O)c1cccc(I)c1 | i
O=C(CCC[C@@H]1[C@H]2CCCN3CCC[C@@H](CN1Cc1ccccc1)[C@@H]23)N1CCCC1 | i
CCCc1nc(SC)ncc1C(=O)Nc1ccccc1F | i
COCCNC(=O)c1ccc(OC2CCN(CCc3ccccc3)CC2)c(Cl)c1 | i
CC(=O)N1Cc2ccccc2CC2(CCCN(CCc3ccccc3)C2)C1 (stereo not drawn) | i
Cc1noc(C)c1-c1cc(-c2ccc(N3CCOCC3)nc2)cn2cncc12 | 32µM*
O=C(Cc1cccc(Cl)c1)NC1CCN(c2cc(-c3cccs3)[nH]n2)C1 (stereo not drawn) | 4µM*
CC(C)(C(=O)O)c1cnc(N2CCC(O)(CO)CC2)nc1N1CCOCC1 | i
O=CN1CCN(C(=O)Cn2ccc3cc(OCc4ccccc4)ccc32)CC1 | i
COc1cccc(-c2ccc3c(n2)CN(Cc2ccc(F)cc2)C(=O)CO3)c1 | i
CCc1ccc(-c2cc3c(=O)[nH]nc(SCC(=O)NC(C)CC)n3n2)cc1 (stereo not drawn) | i
O=C(C1CCN(S(=O)(=O)N2CCOCC2)CC1)N1CCc2nc3cc[nH]n3c(=O)c2C1 | 32µM*
CN(C)S(=O)(=O)c1ccc2oc(SCC(=O)N3CCCC3=O)nc2c1 | i
O=C(C1CC1)N1CCC(Cc2nc(-c3ccccc3)n[nH]2)C1 (stereo not drawn) | i
NC(=O)NC(=O)CSC1=Nc2ccccc2CS1 | i
COCCNc1ccc(-c2noc([C@@H]3CCCN3C3CCC3)n2)cn1 | i
Cc1cn2nc(C(=O)NCc3ccc(Cl)cc3)cc2c(N(C)Cc2ccccc2)n1 | 14µM*
Cc1csc(NC(=O)CCc2ncc(-c3ccccc3)o2)n1 | i
Cn1cnc2cc(-c3ccc(F)cc3)cc(C(=O)NCCCn3ccnc3)c21 | 40µM*
O=C(NCc1ccccc1)c1cc2n(n1)CC(c1ccc(Cl)cc1)OC2 (stereo not drawn) | i
Cc1cnc(-c2cccnc2)n1CC1CCN(CC2CC2)CC1 | i
CCOCC(=O)NC1CCN(c2cnn(C)c(=O)c2)CC1 | i
Cc1cc2c(cc1C)CSC(c1cc(Cl)ccc1O)SC2 | i
CN(C)c1cccc(C(=O)NCC2CCN(c3cc(-c4ccc(F)cc4)[nH]n3)CC2)c1 | 20µM*
CCOC(=O)C1=C(CNCc2ccccc2Cl)NC(=O)NC1c1cc(C)ccc1C (stereo not drawn) | i
SMILES | KDM5B inhibitor
Cc1cc(C(=O)N2C[C@@H](COCC3CC3)[C@H](c3ccccn3)C2)n[nH]1 | i
CNc1nc(-c2ccc(NC(=O)C(C)C)cc2)cs1 | i
CCO[C@H]1CN(Cc2ccc(OC)c(OCc3cccc(F)c3)c2)C[C@@H]1O | i
COC(=O)c1cc(CNC(=O)C2Cc3ccccc3S2)ccc1OC (stereo not drawn) | i
COc1ccc(C(=O)Nc2ccc3n(c2=O)C[C@H]2C[C@@H]3CN(C(=O)CCCC(=O)O)C2)cc1 | i
CC(C)CCNC(=O)c1ccc2c(c1)CC(=O)N2Cc1ccccc1 | i
O=C(Nc1ccccc1-n1cncn1)C1CC(=O)N(c2ccccc2Br)C1 (stereo not drawn) | i
Oc1ccccc1OCCOCCOc1ccccc1O | i
NC(=O)c1ccsc1NC(=O)COC(=O)c1ccc(Br)cc1 | i
Cc1ccn(CCNC(=O)C2CCC(=O)N(Cc3ccc(Cl)cc3)C2)n1 (stereo not drawn) | i
COc1ccc2cc(C(=O)NCc3ccc(C(=O)N4CCN(C)CC4)cc3)[nH]c2c1 | i
Cc1ccc(NC(=O)C2Cn3cccc3C(=O)N2C)cc1 (stereo not drawn) | i
Cn1cnc(C(=O)N[C@@H]2CN(c3ncccn3)C[C@H]2CO)c1 | 28µM*
O=S(=O)(c1ccc(-c2csc(Nc3cccc4ccccc34)n2)cc1)N1CCOCC1 | i
COc1ccc(C(=O)N2N=C(c3ccco3)CC2c2ccc3nccnc3c2)cc1 (stereo not drawn) | i
CC1(COc2cccnc2)COc2ccc(C(=O)NCc3cnccn3)cc2N1 (stereo not drawn) | i
CCn1ncc(NC(=O)Cn2ncc3cc(-c4cc(F)ccc4F)ccc32)n1 | 20µM*
Cc1csc(NC(=O)c2nc3c(o2)CCN(Cc2c(F)cccc2F)CC3)n1 | i
N#Cc1ccc(-c2ccc(OCc3ccc(C(N)=O)cc3)cc2)cc1 | i
CCCCNCCCN1CCOCC1 | i
O=C(c1ccc(-c2ccccc2)cc1)C(O)c1ccc(-c2ccccc2)cc1 (stereo not drawn) | i
CN(C)c1ccc(NC(=O)COC(=O)c2cccc(S(=O)(=O)N3CCc4ccccc43)c2)cc1 | i
CNC(=O)c1cc(NC(=O)C2CCC2)cc2nc(C)ccc12 | 32µM*
c1ccc(CCc2nc3nccc(-c4ccncc4)n3n2)cc1 | i
